# Reference: a collection of fitness landscapes (doi:10.1126/science.1257360)
# The full ranking holds about 140,000 sequences; the median of “enrichment ratio after two sorts for PhoP signalling” is about 0, and the highest 2% start at about 11. Only a selection was taken, and the highest values are over-represented in it overall.
# B1: PhoQ; a variant is named by its letters at X, in order, P23837 (parent)
# chain: MKKLLRLFFPLSLRVRFLLATAAVVLVLSLAYGMVALIGYSVSFDKTTFRLLRGESNLFYTLAKWENNKLHVELPENIDKQSPTMTLIYDENGQLLWAQRDVPWLMKMIQPDWLKSNGFHEIEADVNDTSLLLSGDHSIQQQLQEVREDDDDAEMTHSVAVNVYPATSRMPKLTIVVVDTIPVELKSSYMVWSWFIYVLSANLLLVIPLLWVAAWWSLRPIEALAKEVRELEEHNRELLNPATTRELTSLVRNLNRLLKSERERYDKYRTTLTDLTHSLKTPLXXLQXXLRSLRSEKMSVSDAEPVMLEQISRISQQIGYYLHRASMRGGTLLSRELHPVAPLLDNLTSALNKVYQRKGVNISLDISPEISFVGEQNDFVEVMGNVLDNACKYCLEFVEISARQTDEHLYIVVEDDGPGIPLSKREVIFDRGQRVDTLRPGQGVGLAVAREITEQYEGKIVAGESMLGGARMEVIFGRQHSAPKDE
# Variants of: B1
# Assay: enrichment ratio after two sorts for PhoP signalling (ratio (wild type AVST 3.29)); higher = more functional
# Conditions: with PhoP (E. coli)
row,Variant,enrichment ratio
1,YELN,2.61
2,KINA,≤ 0.25
3,IDLY,≤ 0.25
4,SGPA,≤ 0.25
5,TVIM,≤ 0.25
6,ALLC,1.19
7,SWSV,≤ 0.25
8,LKFM,≤ 0.25
9,FEFH,≤ 0.25
10,QVWL,1.05
11,QIWN,27.2
12,QQEL,≤ 0.25
13,QQRL,≤ 0.25
14,QRYN,≤ 0.25
15,QRWN,≤ 0.25
16,QPWN,≤ 0.25
17,QEYN,≤ 0.25
18,QIYN,20.5
19,QQNL,14.9
20,QQWL,11.7
21,QQQL,≤ 0.25
22,LCAS,≤ 0.25
23,AWQV,≤ 0.25
24,QRPC,≤ 0.25
25,IARV,≤ 0.25

row,Variant,enrichment ratio
1,HCSE,≤ 0.25
2,YKNC,≤ 0.25
3,HYGG,≤ 0.25
4,ESAV,2.02
5,LFIM,≤ 0.25
6,WQAC,≤ 0.25
7,MMIC,≤ 0.25
8,DWCG,≤ 0.25
9,TQCV,10.8
10,TQPI,≤ 0.25
11,TQIE,≤ 0.25
12,TQCS,15.1
13,TQCG,14.9
14,TQAI,3.21
15,TQNE,≤ 0.25
16,TQCE,87.9
17,TQCP,≤ 0.25
18,TQCA,17.6
19,FQCG,1.7
20,HAWL,≤ 0.25
21,SAVY,1.85
22,QKIT,≤ 0.25
23,GSFP,≤ 0.25
24,DITR,≤ 0.25
25,PWHF,≤ 0.25

row,Variant,enrichment ratio
1,MSDL,≤ 0.25
2,NNLP,≤ 0.25
3,RETI,≤ 0.25
4,HCYR,≤ 0.25
5,RHMQ,≤ 0.25
6,WQYV,≤ 0.25
7,RTWF,≤ 0.25
8,SQYS,≤ 0.25
9,TQCI,16
10,TQCK,1.24
11,TQTH,6.85
12,TQEL,≤ 0.25
13,TQQP,≤ 0.25
14,TQYS,12.5
15,TQCQ,27.8
16,TQYK,≤ 0.25
17,TQRL,≤ 0.25
18,FQCQ,≤ 0.25
19,TQCL,12.5
20,WRPN,≤ 0.25
21,GCIS,2.07
22,PPWA,≤ 0.25
23,HQSY,≤ 0.25
24,RKAR,≤ 0.25
25,MEHS,≤ 0.25

row,Variant,enrichment ratio
1,EHIP,≤ 0.25
2,TQWI,1.91
3,TQSK,≤ 0.25
4,TQWA,17.1
5,NVSA,≤ 0.25
6,TQSA,19.8
7,HDSA,≤ 0.25
8,TQCT,12.5
9,RNCT,≤ 0.25
10,TQYI,≤ 0.25
11,WQCT,≤ 0.25
12,TQYE,35.7
13,NQYE,≤ 0.25
14,GFAI,≤ 0.25
15,GLPN,≤ 0.25
16,GAFM,≤ 0.25
17,EVEQ,≤ 0.25
18,FEQI,≤ 0.25
19,YIWG,≤ 0.25
20,TQSI,11.7
21,TQTG,5.83
22,TQRK,≤ 0.25
23,WSSI,≤ 0.25
24,TEFF,6.49
25,MCRI,≤ 0.25

row,Variant,enrichment ratio
1,MEVE,≤ 0.25
2,TELE,11.2
3,TEVE,11.6
4,TEYE,≤ 0.25
5,MELE,≤ 0.25
6,HPLE,≤ 0.25
7,RSQR,≤ 0.25
8,YMEV,≤ 0.25
9,GDVM,28.9
10,TDVI,11.8
11,GDYM,≤ 0.25
12,GDTM,4.42
13,GDDV,≤ 0.25
14,FDVI,≤ 0.25
15,GDVA,≤ 0.25
16,GDIV,8.68
17,GDVI,20
18,GDTV,13.7
19,GDNY,≤ 0.25
20,LTVI,≤ 0.25
21,INWI,≤ 0.25
22,VNRI,≤ 0.25
23,NHGQ,≤ 0.25
24,MSWY,5.91
25,SPRG,≤ 0.25

row,Variant,enrichment ratio
1,PPYC,≤ 0.25
2,HEPW,≤ 0.25
3,EAAS,≤ 0.25
4,SSIV,14.2
5,SSAE,10.5
6,SSYV,1.11
7,SPAV,≤ 0.25
8,SSID,≤ 0.25
9,SSII,16.3
10,SSWV,0.518
11,SSPV,1.03
12,SSAV,12.9
13,KSIV,≤ 0.25
14,KSII,≤ 0.25
15,SSMV,18.9
16,EHMI,≤ 0.25
17,WWKN,≤ 0.25
18,YRIR,≤ 0.25
19,HENW,≤ 0.25
20,GDFP,≤ 0.25
21,WFHL,≤ 0.25
22,EAAQ,≤ 0.25
23,NSIS,≤ 0.25
24,SSIS,11.9
25,SSIE,≤ 0.25

row,Variant,enrichment ratio
1,SSMD,3.52
2,ADIS,≤ 0.25
3,AQIS,13
4,KSIS,≤ 0.25
5,SSIM,18.4
6,AQIV,9.59
7,SSMR,≤ 0.25
8,SCIM,3.17
9,SSMI,19
10,ASCT,11.1
11,DRDN,≤ 0.25
12,ADGC,≤ 0.25
13,QENS,≤ 0.25
14,MSVE,≤ 0.25
15,VCLI,5.48
16,TNQT,7.38
17,KSIL,≤ 0.25
18,SSMG,10.3
19,KSMF,≤ 0.25
20,SQIV,5.01
21,DPIS,≤ 0.25
22,SSEL,0.485
23,SQIS,13.9
24,SSMS,11.7
25,SSHF,≤ 0.25

row,Variant,enrichment ratio
1,SSMF,12.7
2,SSIL,12.3
3,SSMW,≤ 0.25
4,IRSG,≤ 0.25
5,FANW,≤ 0.25
6,HNPM,≤ 0.25
7,CVPS,≤ 0.25
8,FSNW,≤ 0.25
9,APGD,≤ 0.25
10,SFDK,≤ 0.25
11,MPYC,≤ 0.25
12,EQDL,≤ 0.25
13,SYII,≤ 0.25
14,TSIG,≤ 0.25
15,SCII,5.01
16,KSIM,≤ 0.25
17,FDIM,≤ 0.25
18,FSIM,11.9
19,SSIG,11.5
20,SDII,11.7
21,KSIG,≤ 0.25
22,SSME,16.6
23,STME,8.24
24,KSME,≤ 0.25
